The values that follow come from PubChem BioAssay (EPA / NIEHS).

Where “and” joins values, the source holds several entries; their conditions need not be identical. Identical values can stand only once. Inconclusive results are not listed. Some structures have more than one record in an assay (separate samples or runs), and their calls can disagree. Calls of active or inactive are those of the source. The calls were made as follows: active = hit-call score of the fitted dose curve at least 0.9, where 1 is the maximum; inconclusive = response in the unintended direction; inactive = score below 0.9.

For orientation: AC50 means the concentration giving half of the maximal activity seen.

Sequence of Bile acid receptor (Homo sapiens) (Q96RI1 whole entry, looked up, the tested form may be a part): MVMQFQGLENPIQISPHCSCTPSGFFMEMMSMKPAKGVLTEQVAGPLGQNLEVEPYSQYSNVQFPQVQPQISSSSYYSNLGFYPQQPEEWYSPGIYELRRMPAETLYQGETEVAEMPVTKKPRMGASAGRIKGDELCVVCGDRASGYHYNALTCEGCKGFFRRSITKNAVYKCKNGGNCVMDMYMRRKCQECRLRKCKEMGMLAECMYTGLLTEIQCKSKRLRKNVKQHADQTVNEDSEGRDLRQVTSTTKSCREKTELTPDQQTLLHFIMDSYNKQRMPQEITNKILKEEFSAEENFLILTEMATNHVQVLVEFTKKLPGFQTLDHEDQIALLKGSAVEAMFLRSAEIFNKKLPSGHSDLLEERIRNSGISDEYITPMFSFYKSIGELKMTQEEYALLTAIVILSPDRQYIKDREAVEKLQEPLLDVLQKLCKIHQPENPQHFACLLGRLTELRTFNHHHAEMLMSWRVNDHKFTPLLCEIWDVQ

The experiment deals with Bile acid receptor (Homo sapiens) (UniProt Q96RI1). The experiment is described as follows: ATG_FXR_TRANS: Attagene TRANS-FACTORIAL HepG2 Assay for Farnesoid X Receptor (FXR) (AID 2282979).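 Also: hits raise reporter mRNA above DMSO so AC50 marks FXR activation.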 The following applies: HepG2 Attagene TRANS FXR-GAL4 reporter transcription. The method, then:
ATG_TRANS is a cell-based, multiplexed-readout assay that uses HepG2, a human liver cell line, with measurements taken at 24 hours after chemical dosing in a 24-well plate.ATG_FXR_TRANS is one of 30 assay component(s) measured or calculated from the ATG_TRANS assay. It is designed to make measurements of mRNA induction, a form of inducible reporter, as detected with fluorescence intensity signals by Reverse transcription polymerase chain reaction (RT-PCR) and Capillary electrophoresis technology.Data from the assay component ATG_FXR_TRANS was analyzed into 1 assay endpoint. This assay endpoint, ATG_FXR_TRANS, was analyzed in the positive analysis fitting direction relative to DMSO as the negative control and baseline of activity. Using a type of inducible reporter, measures of mRNA for gain-of-signal activity can be used to understand the reporter gene at the transcription factor-level as they relate to the gene NR1H4. Furthermore, this assay endpoint can be referred to as a primary readout, because this assay has produced multiple assay endpoints where this one serves a reporter gene function. To generalize the intended target to other relatable targets, this assay endpoint is annotated to the nuclear receptor intended target family, where the subfamily is non-steroidal.
Human liver HepG2 cells are transiently transfected with multiple reporter transcription units (MRTUs) in 6-well plates using FuGene 6 reagent (Roche; 3 ml FuGene/1 mg DNA). The MRTU constructs are regulated by a cis-regulating element (promoter). […] A major difference between the CIS and TRANS system is that in CIS activities of endogenous TFs are measured, whereas the TRANS assay evaluates changes in activities of exogenous, chimeric NR-Gal4 proteins. […] At the end of 24 hour incubation, total RNA was isolated using TriZol reagent (Invitrogen). The isolated RNA is then reverse-transcribed using oligo(dT) primer and Mo-MLV reverse transcriptase (Invitrogen) with DNAse I (Ambion) treatment for 30 min. The one-tenth of the produced cDNA was amplified by PCR using Taq DNA polymerase (Invitrogen) and two reporter sequence-specific primers. The PCR products were fluorescently labeled by primer extension with 6-arboxyfluorescein (6-FAM) 5'-labeled reporter sequence-specific primer (2 min at 95 C, 20 s at 68 C and 10 min at 72 C) and these products were digested with 5U of HpaI (New England Biolabs) for 2h at 37 C. The fragments were purified using Qiaquick PCR columns (Qiagen), analyzed on an ABI 3130xL genetic analyzer (Applied Biosystems) with peak positions identified by using a set of X-rhodamine (ROX)-labeled MapMarker1000 molecular weight standards (BioVentures). The raw capillary electrophoresis data was processed using Attagraph software (Attagene).
With `O=[N+]([O-])c1ccc2c3c(cccc13)CC2`, the result was inactive. Same read-out and setting: then `CCN1CCC2(CC1)COc1cc3c(cc12)N(C(=O)c1ccc(-c2ccc(-c4nnc(C)o4)cc2C)cc1)CC3`, with “inactive”; and `Nc1ccc(Cl)cc1C(=O)c1ccccc1`, with “inactive”; and `O=C(O)C(F)(F)C(F)(F)C(F)(F)C(F)(F)C(F)(F)C(F)(F)F`, with “inactive”. Take `CCC[CH2][Sn]([Cl])([Cl])[Cl]`: the compound was classed as inactive.

Consider `CCOP(=S)(OCC)SCCS(=O)(=O)CC`, for which the compound was called inactive. Turning to `CCc1ccccc1C`, the call was inactive. Same read-out and setting: then `O=C(Cc1ccccc1)c1ccccc1`, with “inactive”. On the same count and under the same terms, then `CC(=[OH+])/C=C(/C)[O-].CC(=[OH+])/C=C(/C)[O-].CC(=[OH+])/C=C(/C)[O-].[Fe]`, with “inactive”; and `O=C(O)Cc1ccccc1`, with “inactive”; and `ClC1(Cl)C2(Cl)C3(Cl)C4(Cl)C(Cl)(Cl)C5(Cl)C3(Cl)C1(Cl)C5(Cl)C24Cl` (stereo not given), with “inactive”.

For `O=C1C2(Cl)C3(Cl)C4(Cl)C(Cl)(Cl)C5(Cl)C3(Cl)C1(Cl)C5(Cl)C24Cl` (stereo not given), the half-maximal activity concentration (AC50) is 4.29 µM (active) and 8.79 µM (active) and 10.4 µM (active); the result was inactive. On to `Clc1ccc(C2(Cn3cncn3)CC(Br)CO2)c(Cl)c1` (stereo not given), for which the call was inactive. Same read-out and setting: for `O=C(Cl)c1ccc(Cl)cc1` the value was “inactive”. Same read-out and setting: for `CCC(C)c1cccc(C(C)CC)c1O` (stereo not given) the value was “inactive”.

For the compound `CC(=O)[O][Hg][c]1ccccc1`, the compound was called inactive. Same read-out and setting: for `CCC1(c2ccc(N)cc2)CCC(=O)NC1=O` (stereo not given) the value was “inactive”; for `Oc1ccc(-c2ccccc2)cc1`, “inactive”.

As to `CCC(C)(C)c1ccc(O)c(C(C)(C)CC)c1`, the AC50 is 49.5 µM (active). Consider `CCOP(=S)(OCC)Oc1nc(Cl)c(Cl)cc1Cl`, for which the outcome was inactive. Still for that read-out and setting: then `CCN(CC)C(=O)Cl`, with “inactive”; and `CCC(=O)C(CC(C)N(C)C)(c1ccccc1)c1ccccc1` (stereo not given), with “inactive”.

Turning to `CCC(=O)c1ccccc1`, the compound was called inactive. On the same count and under the same terms, for `CC(C)(C)CC(C)(C)c1ccc(O)cc1` the value was “inactive”; for `Oc1cccc2cccnc12`, “inactive”; for `CC(C)C1CCC(Cc2ccc(Cl)cc2)C1(O)Cn1cncn1` (stereo not given), “inactive”. For the compound `CN(C)N=O`, the call was inactive. The same measure, in the same setting: for `ClCc1cccnc1` the value was “inactive”; for `C=C(C)C#N`, “inactive”. Same read-out and setting: then `CCOP(OCC)OCC`, with “inactive”. On the same count and under the same terms, for `CC(C)(c1ccccc1)c1ccc(O)c(C(C)(C)c2ccccc2)c1` the value was “inactive”. As to `CN(C)P(=O)(N(C)C)N(C)C`, the result was inactive. Still for that read-out and setting: then `COC[C@H](C)N(C(=O)CCl)c1c(C)csc1C`, with “inactive”. On the same count and under the same terms, then `O=C(Nc1ccc2[nH]ccc2c1)c1cc2cc(F)ccc2n1Cc1cccc(F)c1`, with “inactive”. On the same count and under the same terms, then `CC(=O)OC(c1ccccc1)C(Cl)(Cl)Cl` (stereo not given), with “inactive”. For `Cl/C=C\C[N+]12CN3CN(CN(C3)C1)C2`, the compound was called inactive.

Regarding `ClC1=C(Cl)[C@]2(Cl)[C@@H]3[C@@H](Cl)[C@@H](Cl)C[C@@H]3[C@@]1(Cl)C2(Cl)Cl`, the call was inactive. Same read-out and setting: for `CC1(C)CCC(Cc2ccc(Cl)cc2)C1(O)Cn1cncn1` (stereo not given) the value was “inactive”.

Consider `CC(C)c1ccc(CO)cc1`, for which the outcome was inactive.
